The campaign covered roughly 69,000 compounds. About 8,600 (12%) showed an effect of 50% or more. The sample as a whole holds a higher share of strong results than the screen did.
test system: Plasmodium berghei; experiment: Screen against P. berghei liver stage (PbLuc), transformed with Luciferase, at 10uM; assay type: functional, HepG2; details: tested at 10 uM

Row | SMILES | INHIBITION
1 | Cc1ccc(C#N)cc1NC(=O)NC1CCCN(c2ncccn2)C1 (centres undefined) | 42%
2 | O=C(Nc1cccnc1N1CCSCC1)c1ccc2c(c1)OCO2 | 49.5%
3 | CN1CCC2(CCN(C(=O)c3cccnc3)C2)C1 (centres undefined) | 12.2%
4 | Cc1ccc(CN2CCO[C@H]3[C@@H](OCc4cccnc4)CC[C@@H]32)o1 | 15.6%
5 | CCn1cc(CN2CCN(Cc3cc(C)cc(C)c3)C(=O)C2)cc1C#N | -17.8%
6 | O=C([C@H]1CCS(=O)(=O)[C@@H]2CN(Cc3ccc(F)cc3)C[C@H]12)N1CCCC1 | 12.7%
7 | CCN(CC1CCCO1)C(=O)Nc1cc(C)ccc1S(C)(=O)=O (centres undefined) | -12.2%
8 | O[C@@H]1C[C@H]2CN(Cc3ccsc3)[C@@H](Cc3ccccc3)CN2C1 | 39.3%
9 | COc1ccc(-c2cc(C3CCCCCN3S(=O)(=O)N(C)C)on2)cc1 (centres undefined) | 55.2%
10 | Cc1nc(CCNC(=O)C2CCN(C(C)C)CC2)sc1Cl | -3.72%
11 | CO[C@@H]1CCN(S(=O)(=O)c2cccnc2)[C@@H]2CN(CC3CC3)C[C@@H]21 | 53.2%
12 | COCC(=O)N1C[C@H]2CCC[C@@]2(COC)C1 | 85.2%
13 | CCN1CCOC(CNCc2cnc(N(CC)CC)s2)C1 (centres undefined) | -81.1%
14 | Cc1cccc2c1NC(c1cnc(C3CCC3)s1)NC2=O (centres undefined) | 39.3%
15 | CCCN1CCN(C(=O)c2cnccn2)[C@H]2CS(=O)(=O)C[C@H]21 | 51.8%
16 | CCN(CC)S(=O)(=O)c1cc(NC(=O)CCc2cscn2)ccc1C | 28.9%
17 | Cc1nn(C)c2c(N(C)Cc3ccco3)nc(C3CC3)nc12 | 19.7%
18 | O=C(c1ccnnc1)N1CCN2C[C@H](Oc3cccc(F)c3)C[C@H]2C1 | 26.1%
19 | CC(C)(C)c1ncc(C(=O)NCCNC(=O)Cc2ccccc2)s1 | 45.7%
20 | CC(C)(C)c1nc(NS(=O)(=O)c2ccc(F)cc2)no1 | 51.6%
21 | Cc1ccc(N2CCCN(C(=O)c3cn(C)c4ccccc34)CC2)nn1 | 87.2%
22 | Cc1nnc(N2C[C@@H](OCC3CCCC3)[C@H]3OCCC[C@H]32)s1 | -36%
23 | O=c1[nH]ncc(NCCOc2ccc3c(c2)OCO3)c1Cl | 20.3%

Row | SMILES | INHIBITION
24 | CCO[C@H]1CN(C(=O)c2ccnnc2)[C@@H]2COC[C@H]12 | 13.6%
25 | O=C(c1ccco1)N1CCC2(CC1)CCN(c1ncccn1)CC2 | -7.28%
26 | CN(C)c1ncc(-c2cccc(F)c2)c(C2CNCCO2)n1 (centres undefined) | 8.72%
27 | Cc1cccc(OC2CCN(c3ncc(C#N)cc3Cl)CC2)n1 | 12.4%
28 | COc1ncccc1N(C)C(=O)Cn1cc(-c2ccccc2)nn1 | 4.34%
29 | O=C(c1ccccn1)N1Cc2nccn2CC(CN2CCOCC2)C1 (centres undefined) | 38.7%
30 | c1ccc2sc(N3CCOC(Cn4cccn4)C3)nc2c1 (centres undefined) | 26.3%
31 | CCOCC1CN(Cc2cnn(C)c2)Cc2ncn(C)c21 (centres undefined) | 36.9%
32 | CS(=O)(=O)N1CCC(Cc2cnc(Br)cn2)CC1 | 33.2%
33 | O=C(c1ccc(-n2cccn2)nc1)N1CCCC(c2cnccn2)C1 (centres undefined) | -50.3%
34 | CCOc1ccnc(N2CCN(C(=O)c3cccc(C#N)c3)CC2)n1 | -13.7%
35 | O=C(CC1CCCC1)Nc1ccc(-n2cc(Cl)cn2)nc1 | -18.8%
36 | Cc1ncnc2c1CCN(C(=O)c1cccnc1)CC2 | -2.17%
37 | O=C(NCCCO)Nc1cnc2cc(Cl)ccc2c1O | 54.4%
38 | CN(Cc1cn2ccccc2c1C#N)C1CCCN(c2cccnn2)C1 (centres undefined) | 59.4%
39 | Cc1cc(O)cc(=O)n1CCCC(=O)Nc1n[nH]c2cc(Br)ccc12 | 3.93%
40 | O=c1c2cnc(N3CCCCC3)nc2ccn1-c1ccccc1F | -2.04%
41 | CCc1nc(CN(C(C)=O)C2CCN(CCc3ccccc3)C2)no1 (centres undefined) | 19.4%
42 | NCCC(=O)N1CCC2(CC1)CN(C(=O)c1ccc(Cl)cc1)CCO2 | 16.8%
43 | CCN(CC)C(=O)[C@@H]1C[C@@H](n2cc(-c3cccc(OC)c3)nn2)CN1 | 53.3%
44 | COc1ccc(CN2C[C@@H]3COC[C@H](N4CCN(C)CC4)[C@@H]3C2)cc1 | 40.4%
45 | Cn1cc(N2CC3(CCN(Cc4cccnc4)CC3)OCC2=O)cn1 | 22.9%
46 | Cc1c(C2CCCN(C(=O)Cc3ccccn3)C2)n2c(nc1=O)CCC2 (centres undefined) | 34.1%

Row | SMILES | INHIBITION
47 | Cc1noc(C)c1CN1C[C@@H]2CCCO[C@@H]2[C@H](Nc2ccccn2)C1 | 16.4%
48 | COc1ccccc1CC(=O)N1CCC(NCc2ccccn2)CC1 | 46.3%
49 | CN1CCCN(C(=O)c2cnsn2)c2cc(F)ccc21 | 7.77%
50 | Fc1ccc(OCCNC2CCN(Cc3ccccn3)CC2)c(F)c1 | 53.6%
51 | CCc1cc(CNC(=O)N2CCN(c3nc(C)c(C)s3)CC2)on1 | 32.4%
52 | O=C(c1ccc(-n2cccn2)nc1)N1CCCC(n2cccn2)C1 (centres undefined) | 26.45%
53 | CCOc1ccc2nc(CN3CCC(CNC(C)=O)C3)ccc2c1 (centres undefined) | 51.5%
54 | Cc1cnc(N2CCCn3c(nnc3Cn3cccn3)C2)nc1 | 16.9%
55 | CCn1nc(C)c2nnn(CC(=O)Nc3ccccc3)c(=O)c21 | 49.9%
56 | COc1cccc(CNCc2ccc(F)cc2Cl)c1O | -38%
57 | c1cncc(CNc2cncc(C3CCCN3)n2)c1 (centres undefined) | 6.26%
58 | CC(NCCCc1cnn(C)c1)c1ccc(Br)s1 (centres undefined) | 45.7%
59 | CC1CCCN(CCNC(=O)c2ccn(-c3ccc(F)cc3)n2)C1 (centres undefined) | 3.15%
60 | Cc1ccccc1OCC(O)CN1CCC(c2ccn[nH]2)CC1 (centres undefined) | -17.6%
61 | O=C(NCC(=O)N1CCc2ccccc2C1)c1cnccn1 | -112%
62 | Cc1ccc(N2CCC(NCc3cnc(C4CCC4)s3)CC2)nc1 | 34.7%
63 | O=C(CN1CCN(c2nccs2)CC1)Nc1cccnc1 | -24.2%
64 | CNc1cccc(C2CCCN(C(C)=O)C2)n1 (centres undefined) | -1.58%
65 | CS(=O)(=O)CCC(=O)N(CCc1cccc(F)c1)C1CC1 | 40.7%
66 | CCN1CC2(CCN(C(=O)c3nc4cc(C)ccn4c3F)CC2)CC1=O | 7.65%
67 | O=C(CN1CCN(C(=O)c2sccc2C2CC2)CC1)NC1CC1 | 31.8%
68 | Cc1cc(C)nc(N2CCC(c3ccnc(N(C)C)n3)CC2)n1 | 75.9%
69 | Nc1nc2c(c(NC(=O)Nc3ccc(Cl)c(Cl)c3)n1)CCCC2 | -10.3%

Reference: ChEMBL document CHEMBL4513216, “Probing the Open Global Health Chemical Diversity Library for Multistage-Active Starting Points for Next-Generation Antimalarials” (ACS Infect Dis, 2020)
